According to the supplement of paper PMC6555819:

Columns and labels:
Assay in all cases: PBM binding z-score (relative to random genomic background probes); higher = stronger binding; sequences stand for … in GC…GCGATTGACAGCGTAGAATGAAGG
[1] = test system: FXR:RXRa (NR concentration 270 nM, RXRa partner concentration 90 nM)
How it was run: (§1)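 Ligand-free nuclear receptor dimers were applied to custom Agilent 4×180K protein-binding microarrays whose double-stranded probes carried direct-repeat seeds, single-nucleotide variants, half-site ablations and random human genomic background sequences in 34-nt variable regions. Incubation lasted 1 h. Binding z-scores were computed against the random background probes from regression-normalized fluorescence.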

[2] = test system: LXRa:RXRa (NR concentration 270 nM, RXRa partner concentration 90 nM)
How it was run: as §1

[3] = test system: LXRa homodimer (NR concentration 270 nM)
How it was run: as §1

[4] = test system: LXRb:RXRa (NR concentration 270 nM, RXRa partner concentration 90 nM)
How it was run: as §1

[5] = test system: LXRb homodimer (NR concentration 270 nM)
How it was run: as §1

[6] = test system: PPARa:RXRa (NR concentration 270 nM, RXRa partner concentration 90 nM)
How it was run: as §1

[7] = test system: PPARg:RXRa (NR concentration 180 nM, RXRa partner concentration 90 nM)
How it was run: as §1

[8] = test system: PPARg:RXRa 270nM:90nM, anti-RXR (NR concentration 270 nM, RXRa partner concentration 90 nM)
How it was run: as §1

[9] = test system: PPARg:RXRa 30nM:10nM, anti-RXR (NR concentration 30 nM, RXRa partner concentration 10 nM)
How it was run: as §1

[10] = test system: PPARg:RXRa 90nM:30nM, anti-RXR (NR concentration 90 nM, RXRa partner concentration 30 nM)
How it was run: as §1

[11] = test system: PPARg:RXRa DBDmut IVT, anti-RXR (DBD mutation: RXRa K156A/R161A, NR concentration 270 nM, RXRa partner concentration 90 nM)
How it was run: as §1

[12] = test system: PPARg:RXRa IVT, anti-PPARg (NR concentration 270 nM, RXRa partner concentration 90 nM)
How it was run: as §1

[13] = test system: PPARg DBDmut:RXRa IVT, anti-PPARg (DBD mutation: PPARg1 K132A/R137A, NR concentration 270 nM, RXRa partner concentration 90 nM)
How it was run: as §1

[14] = test system: PPARg DBDmut IVT, anti-PPARg (DBD mutation: PPARg1 K132A/R137A, NR concentration 270 nM)
How it was run: as §1

[15] = test system: PPARg homodimer (NR concentration 180 nM)
How it was run: as §1

[16] = test system: PXR:RXRa (NR concentration 270 nM, RXRa partner concentration 90 nM)
How it was run: as §1

[17] = test system: PXR homodimer (NR concentration 270 nM)
How it was run: as §1

[18] = test system: RARa:RXR (NR concentration 270 nM, RXRa partner concentration 90 nM)
How it was run: as §1

[19] = test system: RARa homodimer (NR concentration 270 nM)
How it was run: as §1

[20] = test system: RARb:RXRa (NR concentration 270 nM, RXRa partner concentration 90 nM)
How it was run: as §1

Sequence	PBM binding z-score [1]	PBM binding z-score [2]	PBM binding z-score [3]	PBM binding z-score [4]	PBM binding z-score [5]	PBM binding z-score [6]	PBM binding z-score [7]	PBM binding z-score [8]	PBM binding z-score [9]	PBM binding z-score [10]	PBM binding z-score [11]	PBM binding z-score [12]	PBM binding z-score [13]	PBM binding z-score [14]	PBM binding z-score [15]	PBM binding z-score [16]	PBM binding z-score [17]	PBM binding z-score [18]	PBM binding z-score [19]	PBM binding z-score [20]
GATACAGGGTCAAGCCCAGAGTACGCGTATTGAT	7.02	4.26	-0.0405	3.88	-0.376	5.68	6.04	5.82	2.34	4.41	3.47	4.08	0.821	-0.0259	2.23	3.87	0.125	4.85	0.476	4.53
CCTATTAATTGACCATAAGGGCAACCGAAGCTCG	0.865	0.6	1.66	0.747	0.711	0.737	0.586	0.878	0.302	0.73	0.352	0.562	0.908	0.978	2.66	0.673	1.92	1.11	3.76	1.42
CCTTGCGGGTCACTCCAGGTTATAGCATCGGAGT	4.22	7.4	1.24	4.85	-0.435	4.25	4.41	4.41	1.34	3.35	4.56	4.95	0.399	0.356	1.54	4.59	0.258	3.14	0.115	3.11
ATCTCTAGGTAAAAGTTCATTGAATCCCGAGGAT	2.13	3.38	4.04	2.13	1.06	4.7	8.45	7.53	7.5	8.69	1.93	3.85	1.8	0.918	1.37	3.67	3.67	2.6	0.624	2.84
ATAATGAGGTTACCAAAGATCAGGGAAACGCTTG	1.8	6.12	0.166	3.15	0.596	3.37	3.17	3	1.2	2.35	4.27	3.93	1.55	1.88	0.591	1.51	0.204	1.93	1.22	2.14
CAAACTAGGTCACAGAGGTCAAAGTACGTGCGTA	7.52	6.76	7.47	6.46	2.46	6.64	10.3	8.39	6.94	8.5	8.25	9.23	3.28	3.36	6.01	7.09	11.9	7.54	2.98	5.38
